Each structure is given as a SMILES string. Inconclusive results are not listed. Active and inactive are the calls of the source. How the source made its calls, unless noted: active means hit-call score of the fitted dose curve at least 0.9, where 1 is the maximum; inconclusive means response in the unintended direction; inactive means score below 0.9.

Results on nine molecules are retold here after PubChem BioAssay (EPA / NIEHS).

Assay [1] is described as follows: VALA_TUBIPS_Antagonist_CellCount: Viability Assessment in the VALA Sciences human iPS-derived Endothelial Tubule Formation (TUBIPS) Antagonism Assay (AID 2284335).
A short description of assay [2]: VALA_MIGHUV1_ScratchOnly_WoundArea: VALA Sciences human Umbilical Vein Endothelial Cell Migration (MIGHUV) Assay, Area of Scratch Wound Inhibited Recovery (AID 2284336). A digest of the protocol: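 Wound area remaining after 24 h recovery imaged by Hoechst nuclear fluorescence in scratched HUVEC cultures, chemicals added within 30 min of scratching across a 6-point series. Gain of signal fitted against 0.1% DMSO; cytochalasin D positive control.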

Assay [3] in a line: VALA_TUBHUV_Agonist_TubuleLength: VALA Sciences human Umbilical Vein Endothelial Tubule Formation (TUBHUV) Agonism Assay (AID 2284337). In short, it runs like this:
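Tubule length quantified by CD31 immunofluorescence imaging after fixation. HUVEC-HDF co-cultures (1:3) pre-grown 3 days with 10 ng/ml VEGF, then dosed 3 days in VEGF medium; 0.1 % DMSO vehicle baseline.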

Assay [4] is described as follows: VALA_TUBIPS_Agonist_CellCount: Viability Assessment in the VALA Sciences human iPS-derived Endothelial Tubule Formation (TUBIPS) Agonism Assay (AID 2284338). As for the experimental part: VALA_TUBIPS_Agonist is a cell-based, multiplexed assay that uses human iPS-derived endothelial cells (iPSC). Measurements were taken 72 hours after chemical dosing in a 96-well plate.VALA_TUBIPS_Agonist_CellCount is the one of two assay components measured from the VALA_TUBIPS_Agonist assay. It is designed to make measurements of viability, a form of viability reporter, as detected with fluorescence intensity signals by HCS Fluorescent Imaging technology. Data from the assay component VALA_TUBIPS_Agonist_CellCount was analyzed at the endpoint, VALA_TUBIPS_Agonist_CellCount, in the positive analysis fitting direction relative to DMSO as the negative control and baseline of activity. Using a type of viability reporter, loss-of-signal activity can be used to understand viability. To generalize the intended target to other relatable targets, this assay endpoint is annotated to the cell cycle intended target family, where the subfamily is cell count.
[…]

The next assay concerns SERPINA7 (gene 6906). The experiment in a line: CCTE_GLTED_hTBG: CCTE's human Thyroxine-binding Globulin (TBG) Inhibition Assay, Great Lakes Toxicology and Ecology Division (GLTED) Lab (AID 2284343).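 Further: active chemicals lower fluorescence versus DMSO baseline by displacing probe.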 In short, it runs like this: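 Cell-free displacement of the fluorescent probe ANSA from human thyroxine-binding globulin after 2 h exposure. Read-out at ex 380/em 475 nm; DMSO baseline.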

The nature of assay [5]: TAMU_PeakParms_SingleDonor1434_Asystole: Texas A&M University (TAMU) 1.5-hr Human Induced Pluripotent Stem Cell (iPSC)-derived Cardiomyocytes Calcium (Ca+2) Flux Assay for Cardiotoxicity: Asystole (quiescence of beating) (AID 2284328). In short, it runs like this:
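Human iPSC-derived cardiomyocytes (donor 1434) were exposed to 0.2, 1, 10 and 100 uM compound in 0.5% DMSO for 90 min at 37C. Ca2+-dye fluorescence gave average peak frequency; POD is EC95, a 95% beat-rate drop versus DMSO.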

Assay [6] is described as follows: IUF_NPC1_cytotoxicity_72hr: Cytotoxicity Assessment at 72 hours in the Leibniz Research Institute for Environmental Medicine (IUF) Neural Progenitor Cell Proliferation Assay (NPC1) (AID 2284332).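 Further: rising LDH signal means more cytotoxicity.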 In short, it runs like this:
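Cytotoxicity by LDH membrane-integrity assay on medium supernatants, fluorescence via resazurin reduction, after 3-day single exposure of primary hNPC spheres at 37C, pH 7.2-7.6 with growth factors. Fitted upward against baseline.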

Assay [7] is described as follows: CCTE_Mundy_HCI_iCellGluta_NOG_NeuriteCount: CCTE's Neurite Outgrowth Assay in iCellGluta cells for Neurite Count, Mundy Lab (AID 2284342).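 Further: chemical exposure about 48 hours starting 2 hours after plating.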
A short description of assay [8]: CCTE_Deisenroth_DEVTOX-GLR_legacy_CellCount: (Legacy) Viability Assessment in CCTE's DevTox GLR-Endo Assay, Deisenroth Lab (AID 2284331; active means hit-call score of the fitted dose curve at least 0.9, where 1 is the maximum; inactive means score below 0.9). The following applies: actives raise or lower the signal. In short, it runs like this:
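RUES2-GLR human pluripotent cells were seeded 24 h, then differentiated 48 h with two compound doses at 24 h intervals (10-point, 1 nM - 200 uM). Fixed nuclei were imaged and counted; bidirectional fitting versus 0.2% DMSO.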

Assay [9] in a line: CCTE_Mundy_HCI_iCellGluta_NOG_NeuronCount: CCTE's Neurite Outgrowth Assay in iCellGluta cells for Neuron Count, Mundy Lab (AID 2284340).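 Further: cells fixed about 48 h after compound addition.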 In short, it runs like this: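 Neuron count read by automated high-content imaging of Hoechst 33342 and betaIII-tubulin/Alexa Fluor-488 labelling in human iPSC glutamatergic neurons. Activity fitted relative to DMSO.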
Assay [10] concerns SRY-box transcription factor 17 (SOX17) Protein Expression, Deisenroth Lab, SOX17 (gene 64321). The assay is described as follows: CCTE_Deisenroth_DEVTOX-GLR_legacy_Sox17: (Legacy) CCTE's DevTox GLR-Endo Assay Evaluation of SRY-box transcription factor 17 (SOX17) Protein Expression, Deisenroth Lab (AID 2284341; active means hit-call score of the fitted dose curve at least 0.9, where 1 is the maximum; inactive means score below 0.9). Particulars: actives raise or lower the signal. A digest of the protocol: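 Percent SOX17-positive cells, scored by high-content imaging as mean intensity exceeding pluripotent-control median by 5x BMAD, divided by cell count. Human RUES2-GLR endoderm differentiation, 48 h, two exposures 24 h apart, 1 nM–200 uM; DMSO-referenced bidirectional fitting.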

Assay [11] concerns SRY-box transcription factor 2 (SOX2) Protein Expression, Deisenroth Lab, SOX2 (gene 6657). The experiment in a line: CCTE_Deisenroth_DEVTOX-GLR_legacy_Sox2: (Legacy) CCTE's DevTox GLR-Endo Assay Evaluation of SRY-box transcription factor 2 (SOX2) Protein Expression, Deisenroth Lab (AID 2284346; active means hit-call score of the fitted dose curve at least 0.9, where 1 is the maximum; inactive means score below 0.9). A digest of the protocol:
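Two exposures, 24 h apart, during 48 h defined-media differentiation of seeded RUES2-GLR cells; nuclei-stained cells imaged. Sox2 positivity called at 5x BMAD above endoderm control median, DMSO median subtracted.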

For assay [12] the test system is unchanged. The assay is described as follows: CCTE_Deisenroth_DEVTOX-GLR_Endo_SOX2: CCTE's DevTox GLR-Endo Assay Evaluation of SRY-box transcription factor 2 (SOX2) Protein Expression, Deisenroth Lab (AID 2284412). A digest of the protocol:
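Endpoint is percent SOX2-positive cells (SOX2+ count/total cells) minus 0.2% DMSO control, from high-content imaging of fixed, nuclear-stained RUES2-GLR cells. Dosing twice at 24 h intervals over 48 h differentiation, 1 nM–200 uM in 10 points.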

The subject of assay [13] is SRY-box transcription factor 17 (SOX17) Protein Expression, Deisenroth Lab, SOX17 (gene 64321). The experiment in a line: CCTE_Deisenroth_DEVTOX-GLR_Endo_SOX17: CCTE's DevTox GLR-Endo Assay Evaluation of SRY-box transcription factor 17 (SOX17) Protein Expression, Deisenroth Lab (AID 2284413; active means hit-call score of the fitted dose curve at least 0.9, where 1 is the maximum; inactive means score below 0.9). In short, it runs like this:
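Fluorescent microscopy of a SOX17 reporter in RUES2-GLR pluripotent cells scored endoderm differentiation after 48 h and two 24-h-spaced exposures. Values are percent change in SOX17+ population against 0.2% DMSO, n=4 experimental replicates.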

The subject of assay [14] is Brachyury (BRA) Protein Expression, TBXT (gene 6862). The assay is described as follows: CCTE_Deisenroth_DEVTOX-GLR_Endo_BRA: CCTE's DevTox GLR-Endo Assay Evaluation of Brachyury (BRA) Protein Expression, Deisenroth Lab (AID 2284417; active means hit-call score of the fitted dose curve at least 0.9, where 1 is the maximum; inactive means score below 0.9). A digest of the protocol: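 Endpoint is the fraction of BRA reporter-positive cells over total nuclei, corrected by subtracting the 0.2% DMSO value. Chemicals (1 nM - 200 uM, 10 points) were dosed twice during 48 h differentiation of RUES2-GLR cells, read by imaging.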

Assay [15] in a line: CCTE_Deisenroth_DEVTOX-GLR_Endo_CellCount: Viability Assessment in CCTE's DevTox GLR-Endo Assay, Deisenroth Lab (AID 2284420; active means hit-call score of the fitted dose curve at least 0.9, where 1 is the maximum; inactive means score below 0.9). A digest of the protocol: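 Measured 48 h after dosing: fluorescent nuclei counted by imaging in human RUES2-GLR cells under defined differentiation media, tested at 1 nM - 200 uM. Values are percent cell-count change relative to 0.2% DMSO.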
The test system of assay [16] is SRY-box transcription factor 17 (SOX17) Protein Expression, Deisenroth Lab, SOX17 (gene 64321). The experiment in a line: CCTE_Deisenroth_DEVTOX-GLR_Pluri_SOX17: CCTE's DevTox GLR-Pluri Assay Evaluation of SRY-box transcription factor 17 (SOX17) Protein Expression, Deisenroth Lab (AID 2284427). In short, it runs like this: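 Using an inducible fluorescent SOX17 reporter in human pluripotent RUES2-GLR cells, compounds (1 nM - 200 uM) were given twice over 48 h differentiation. Percent SOX17+ cells minus DMSO control came from high-content image analysis.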

Assay [17] deals with SRY-box transcription factor 2 (SOX2) Protein Expression, Deisenroth Lab, SOX2 (gene 6657). The experiment in a line: CCTE_Deisenroth_DEVTOX-GLR_Pluri_SOX2: CCTE's DevTox GLR-Pluri Assay Evaluation of SRY-box transcription factor 2 (SOX2) Protein Expression, Deisenroth Lab (AID 2284428; active means hit-call score of the fitted dose curve at least 0.9, where 1 is the maximum; inactive means score below 0.9). In short, it runs like this: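 Percent SOX2+ RUES2-GLR cells, determined by fluorescence microscopy after 48 h and two 24-h-interval chemical exposures spanning 1 nM–200 uM, served as the endpoint. Values are expressed relative to 0.2% DMSO; total cell counts assessed viability.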

Assay [18] relates to Brachyury (BRA) Protein Expression, Deisenroth Lab, TBXT (gene 6862). The assay is described as follows: CCTE_Deisenroth_DEVTOX-GLR_Pluri_BRA: CCTE's DevTox GLR-Pluri Assay Evaluation of Brachyury (BRA) Protein Expression, Deisenroth Lab (AID 2284429). A digest of the protocol:
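Mesoderm readout after 48 h differentiation of human RUES2-GLR cells, dosed twice (24-h intervals) at 1 nM - 200 uM. BRA+ frequency from fluorescence imaging of fixed, nuclear-stained cells, DMSO-corrected.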

For assay [19] the test system is unchanged. The experiment in a line: CCTE_Deisenroth_DEVTOX-GLR_legacy_Bra: (Legacy) CCTE's DevTox GLR-Endo Assay Evaluation of Brachyury (BRA) Protein Expression, Deisenroth Lab (AID 2284329; active means hit-call score of the fitted dose curve at least 0.9, where 1 is the maximum; inactive means score below 0.9). In short, it runs like this:
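High-content imaging of fixed RUES2-GLR cells after a 48-hour differentiation with two compound exposures yields percent cells whose Bra signal exceeds pluripotent control median by 5x BMAD; values are baseline-corrected to DMSO.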

Take `O=c1c(O)c(-c2ccc(O)c(O)c2)oc2cc(O)cc(O)c12`: the molecule was classed as inactive in assay [1], in assay [2] and in assay [3].

`CCCCC(CC)COC(=O)CC(C(=O)OCC(CC)CCCC)S(=O)(=O)O` (centres undefined): in [1], the molecule was called inactive. The AC50 is 74.5 µM (active) in [2], 14.9 µM (active) in assay [3], 77.8 µM (active) in [4] and 1.95 µM (active) in the assay with SERPINA7 (gene 6906).

As to `CCOc1ccc2c(c1)C(C)=CC(C)(C)N2`, the outcome in assay [5] was inactive.

As for `OC[C@@H](O)[C@@H](O)[C@H](O)[C@H](O)CO`, the result in [6], in assay [1], in assay [3], in [4] and in [7] was inactive.

Consider `COC(=O)c1ccc(O)cc1`, for which the result in assay [5], in assay [1] and in assay [4] was inactive.

Take `CC(=O)Oc1ccccc1C(=O)O`: the result in assay [5], in assay [8], in assay [6], in assay [9], in assay [10] and in assay [7] was inactive. The molecule was called inactive in assay [11], in [12], in assay [13], in assay [14], in assay [15] and in assay [16]. Also, the outcome in assay [17] and in assay [18] was inactive. The AC50 in the assay on SERPINA7 (gene 6906) was 22.8 µM (active).

For `Oc1ccc2ccccc2c1N=Nc1ccccc1`, the call in assay [1], in assay [2] and in [3] was inactive. Besides, the AC50 is 31.9 µM (active) in assay [4] and 22.2 µM (active) in the assay with SERPINA7 (gene 6906).

Take `C=CCOC(=O)c1ccccc1C(=O)OCC=C`: in the assay on SERPINA7 (gene 6906), the AC50 was 19.5 µM (active).

On to `COc1cccc2c1C(=O)c1c(O)c3c(c(O)c1C2=O)C[C@@](O)(C(=O)CO)C[C@@H]3O[C@H]1C[C@H](N)[C@H](O)[C@H](C)O1`, for which the concentration at half-maximal activity (AC50) in assay [19] is 7.41 µM (active); in [8], 0.00843 µM (active); in [10] it was 4.93 µM (active); in assay [11], 0.107 µM (active); in assay [12] it was 2.25 µM (active); in assay [13], 5.85 µM (active). In addition, the AC50 was 0.0902 µM (active) in [14]; 0.00878 µM (active) in assay [15]; 0.27 µM (active) in assay [16]; 0.0073 µM (active) in assay [17]; 0.00927 µM (active) in assay [18].
